Experimental findings from PubChem BioAssay are described below.

Experiment [1] can be described thus: inhibitors of TNFa-induced NFkB p65 translocation, primary screen, imaging, HUVEC, MLSMR starter and 10KST1 sets (AID 438;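 active = inhibition above 20% together with a positive visual image hit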;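 also: compound added about 3h40 before a 20 min TNFalpha stimulation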;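 as to inhibition: signal is the nuclear over cytoplasmic p65 intensity ratio per well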). The settings on record: HUVEC TNFa-induced p65 nuclear translocation; cell count: measured here: nuclei count (cytotoxicity indicator), at 2.08 µM; inhibition: at 2 µM, stronger effect = higher value, 0% TNFa-plus-vehicle, 100% no-TNFa wells.
A short description of experiment [2]: inhibitors of mutant huntingtin aggregation, primary screen, imaging, exon1htt(103Q)mCFP cells, high-content imaging (AID 483).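 Also: compound exposure lasted 3 days before fixation.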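 As to nuclei count: percent of the per-plate median nuclei count of sample wells.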 The settings on record: exon1htt(103Q)mCFP cell line, aggregate imaging, at 2 µM; inhibition of aggregation: stronger effect = higher value; nuclei count: measured here: cell count, toxicity.
Experiment [3] is described as follows: inhibitors of E-selectin induction by TNFa, primary screen, imaging, HUVEC, immunofluorescence, MLSMR starter and 10KST1 sets (AID 487;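 active = visually confirmed hit in the image check and inhibition above 20%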;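 as to inhibition: signal is fraction of cell area covered by stained E-selectin grains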;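 as to nuclei count: 100% = median nuclei count of all wells on the same plate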). The settings on record: HUVEC TNFalpha-induced E-selectin immunofluorescence imaging, at 2 µM; inhibition: stronger effect = higher value; nuclei count: measured here: cell number, toxicity.
Experiment [4] has as its target Voltage-gated potassium channel subunit beta-2 (Rattus norvegicus) (UniProt P62483). Briefly: KvBeta enzyme negative modulators, primary screen, biochemical, NADPH fluorescence (AID 622;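 active = fluorescence slope higher than the sample average by over 3 SD, cut at about -0.22 in these data, passing the limit was not always enough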;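 also: slope of raw intensity against log time taken from 70 to 1610 s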). The settings on record: recombinant KvBeta, 4-cyanobenzaldehyde reduction, at 10 µM, stronger effect = higher value.
Experiment [5] shares this target. Kind of experiment: KvBeta positive modulators, primary screen, biochemical, NADPH fluorescence (AID 623;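 active = NADPH fluorescence slope more negative than the mean of all samples by about 3 SD, 99.7% confidence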;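 also: fluorescence intensity change per second fitted from 20 to 320 s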). The settings on record: Recombinant KvBeta, NADPH fluorescence decrease slope, 10 min; at 10 µM; stronger effect = lower value.
Experiment [6] has as its target Alpha-2C adrenergic receptor (Homo sapiens) (UniProt P18825). Briefly: modulators of alpha2C/GIRK thallium flux, primary screen, cell-based, HEK293 alpha2C/GIRK1/2 (AID 624;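 active = fluorescence slope after compound addition differing from the mean of all screened samples at 99.7% confidence, in either direction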;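 also: slope of fluorescence ratio to pre-addition baseline per second over 15 to 24 s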). Conditions: thallium flux BTC fluorescence, at 10 µM, actives lie on both sides.
Experiment [7] in a line: inhibitors of Sendai virus-induced IRF3 signaling, primary screen, TLR/RLR signaling modifier project, cell-based, Sendai virus stimulus, luciferase, 10K MLSCN set (AID 602276;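 active = inhibition at or above 50% at 10 µM; inactive = inhibition below 50%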;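 also: firefly luciferase from ISG56 promoter only with Renilla not read in this screen; 0% = Sendai virus plus DMSO and 100% = medium plus DMSO without virus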). Conditions: HEK293 RL24 IRF3 luciferase reporter, at 10 µM, stronger effect = higher value.
The nature of experiment [8]: inhibitors of poly I:C-induced TLR3 signaling, primary screen, cell-based, poly I:C stimulus, luciferase, 10K MLSCN set (AID 602277;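 active = inhibition of the reporter signal at or above 50%; inactive = inhibition below 50%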). Conditions: HEK293-TLR3 RL24 IRF3 luciferase reporter, at 10 µM, stronger effect = higher value. In general terms: A reporter such as luciferase makes a cellular process visible.

Active and inactive are the calls of the source.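 The calls were made as follows, unless noted: active = visual image review flags a hit and inhibition of aggregation exceeds 20%; inconclusive = visual hit but inhibition at or below 20%; inactive = no hit on visual image review.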

Chain of Alpha-2C adrenergic receptor (Homo sapiens) (P18825 whole entry, looked up): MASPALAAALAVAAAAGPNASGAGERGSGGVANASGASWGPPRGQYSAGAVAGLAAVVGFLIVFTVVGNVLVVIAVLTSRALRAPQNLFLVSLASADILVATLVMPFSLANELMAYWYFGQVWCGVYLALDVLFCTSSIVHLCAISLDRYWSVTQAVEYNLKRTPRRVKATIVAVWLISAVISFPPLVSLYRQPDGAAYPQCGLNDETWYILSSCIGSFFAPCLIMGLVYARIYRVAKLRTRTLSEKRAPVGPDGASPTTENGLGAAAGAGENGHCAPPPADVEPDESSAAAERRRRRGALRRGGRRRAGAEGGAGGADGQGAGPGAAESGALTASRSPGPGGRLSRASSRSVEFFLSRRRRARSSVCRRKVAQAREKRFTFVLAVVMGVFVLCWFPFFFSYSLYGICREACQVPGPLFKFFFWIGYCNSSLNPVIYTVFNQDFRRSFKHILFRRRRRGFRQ
Chain of Voltage-gated potassium channel subunit beta-2 (Rattus norvegicus) (P62483 whole entry, looked up): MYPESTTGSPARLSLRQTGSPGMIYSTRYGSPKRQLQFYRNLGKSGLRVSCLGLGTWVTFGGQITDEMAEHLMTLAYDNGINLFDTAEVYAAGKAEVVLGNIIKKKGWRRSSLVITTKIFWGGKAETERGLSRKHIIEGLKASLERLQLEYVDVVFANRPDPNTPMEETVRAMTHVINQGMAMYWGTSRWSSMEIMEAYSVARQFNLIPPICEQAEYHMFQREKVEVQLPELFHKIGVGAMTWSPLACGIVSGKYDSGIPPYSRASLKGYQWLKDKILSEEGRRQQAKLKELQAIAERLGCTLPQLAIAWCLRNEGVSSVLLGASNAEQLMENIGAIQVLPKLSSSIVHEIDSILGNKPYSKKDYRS

A word on the inhibition: it is the drop in the measured response relative to a control, in per cent. Regarding `COc1cc2c(cc1NC(=O)CN1CCN(S(=O)(=O)c3ccc(F)cc3)CC1)oc1ccccc12`, in experiment [1], the cell count was 583. The inhibition is -2.4% (inactive) in experiment [1], -33.6% (inactive) in experiment [3], 2.2% (inactive) in experiment [7] and 30.3% (inactive) in experiment [8]. Also, the inhibition of aggregation in experiment [2] was -2.8% (inactive). Further, the nuclei count worked out at 95.8% in experiment [2] and 88.8% in experiment [3]. Further, the fluorescence slope in experiment [4] was -0.364 (inactive). The NADPH fluorescence slope in experiment [5] was 1.3e-05 (inactive). Also, the slope in experiment [6] was 0.0037 (inactive).

Regarding `CCOc1ccc2nc(NC(=O)C3CCCN(S(=O)(=O)c4c(C)noc4C)C3)sc2c1` (stereo not drawn), in experiment [1], the cell count was found to be 674. For the same compound, the inhibition in experiment [1] was -4% (inactive); in experiment [3], -7.3% (inactive); in experiment [7], -4.49% (inactive); in experiment [8] it was -47.9% (inactive). Moreover, the inhibition of aggregation in experiment [2] was -0.7% (inactive). Besides, the nuclei count in experiment [2] came out at 108%; in experiment [3] it was 114%. Also, the fluorescence slope in experiment [4] is -0.592 (inactive). For the same compound, the NADPH fluorescence slope in experiment [5] was -1.1e-05 (inactive). The slope in experiment [6] is 0.00699 (inactive).

In the case of `CCn1c(SCC(=O)Nc2ccc(C(=O)OC)cc2)nnc1-c1cccs1`, the cell count in experiment [1] amounted to 654. The inhibition is 11.5% (inactive) in experiment [1], 42.7% (inactive) in experiment [3], 14.1% (inactive) in experiment [7] and 12.6% (inactive) in experiment [8]. Also, the inhibition of aggregation in experiment [2] was 24.6% (inactive). In addition, the nuclei count in experiment [2] turned out to be 110%; in experiment [3], 106%. The fluorescence slope in experiment [4] was -0.379 (inactive). Moreover, the NADPH fluorescence slope in experiment [5] is -5.2e-05 (inactive). Besides, in experiment [6], the slope was 0.00499 (inactive).

For `O=C(Cn1nnc(-c2cc(Cl)ccc2-n2cnnn2)n1)N1CCCc2ccccc21`, the cell count in experiment [1] came out at 574. The inhibition in experiment [1] is -2.1% (inactive); in experiment [3], -13.8% (inactive); in experiment [7], 17.3% (inactive); in experiment [8] it was 23.2% (inactive). For the same compound, the inhibition of aggregation in experiment [2] is -3.1% (inactive). In addition, the nuclei count is 97.2% in experiment [2] and 105% in experiment [3]. The fluorescence slope in experiment [4] was -0.425 (inactive). The NADPH fluorescence slope in experiment [5] was -0.000127 (inactive). Moreover, the slope in experiment [6] was 0.00585 (inactive).

On to `COc1ccc(-n2c(SCC(=O)c3c(N)n(C)c(=O)n(C)c3=O)nc3ccccc32)cc1`, for which the cell count in experiment [1] turned out to be 735. Besides, the inhibition was 1.4% (inactive) in experiment [1], -35.8% (inactive) in experiment [3], 10.6% (inactive) in experiment [7] and 14.8% (inactive) in experiment [8]. The inhibition of aggregation in experiment [2] is 10.2% (inactive). Besides, the nuclei count in experiment [2] worked out at 110%; in experiment [3] it was 106%. Moreover, the fluorescence slope in experiment [4] was -0.581 (inactive). The NADPH fluorescence slope in experiment [5] was -4.1e-05 (inactive). Besides, the slope in experiment [6] is 0.00517 (inactive).

Turning to `CCOC(=O)CSc1nnc(-c2ccc(NS(=O)(=O)c3ccc(C)cc3)cc2)o1`, in experiment [1], the cell count stood at 813. Besides, the inhibition was -6.7% (inactive) in experiment [1], -37.7% (inactive) in experiment [3], 8.31% (inactive) in experiment [7] and 29.4% (inactive) in experiment [8]. Also, the inhibition of aggregation in experiment [2] is -0.7% (inactive). For the same compound, the results for the nuclei count in experiment [2] and in experiment [3] were 98.9% and 108%, respectively. Further, the fluorescence slope in experiment [4] was -0.433 (inactive). Also, the NADPH fluorescence slope in experiment [5] is -4.4e-05 (inactive). Besides, the slope in experiment [6] was 0.00389 (inactive).

As for `Cc1ccccc1-n1c(Cn2c(=O)sc3ccccc32)nnc1SCC(N)=O`, in experiment [1], the cell count was determined as 542. Besides, the inhibition in experiment [1] is 4.5% (inactive); in experiment [3] it was -28.8% (inactive); in experiment [7] it was 16.4% (inactive); in experiment [8], 25.2% (inactive). In addition, the inhibition of aggregation in experiment [2] is 4.1% (inactive). Besides, the nuclei count amounted to 110% in experiment [2] and 111% in experiment [3]. Further, the fluorescence slope in experiment [4] is -0.518 (inactive). In addition, the NADPH fluorescence slope in experiment [5] is -3.8e-05 (inactive). Besides, the slope in experiment [6] was 0.00845 (inactive).

With `CC1=C(n2nnc3ccccc32)C(c2ccccc2)C(C#N)=C(N)O1` (stereo not drawn), the cell count in experiment [1] amounted to 424. For the same compound, the inhibition in experiment [1] is 1.5% (inactive); in experiment [3] it was 27.5% (inactive); in experiment [7], 17.5% (inactive); in experiment [8] it was 32% (inactive). Also, the inhibition of aggregation in experiment [2] is 13.7% (inactive). The nuclei count in experiment [2] came out at 90.7%; in experiment [3] it was 113%. In addition, the fluorescence slope in experiment [4] is -0.364 (inactive). The NADPH fluorescence slope in experiment [5] is -0.00012 (inactive). Also, the slope in experiment [6] was 0.00512 (inactive).
